Results: PubChem BioAssay (Tox21)
“And” between values parts separate entries of the source, which are not always exact repeats. Identical values can stand only once. Inconclusive results are not listed. A call without a number means that no potency is given here. The source made the active and inactive calls. Unless noted, calls come from the whole dose curve; as a rule, active = well fitted curve in the direction sought with a large enough effect in the repeat runs; inconclusive = weak or mixed curves; inactive = no such curve, though single readings can be large; an effect the other way counts as inactive or inconclusive.

Assays:
[1] = qHTS assay for small molecule agonists of the p53 signaling pathway (AID 651631; calls by dose curve; note: nearly all actives have a fitted effect of over 15% in size; note: potency is the fitted concentration of half-maximal effect)
In short: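 Fluorescence intensity from cleaved LiveBLAzer B/G substrate (2 h, room temperature) served as the signal. Beforehand, HCT-116 reporter cells bearing p53 response elements were treated 16 h at 37 °C with DMSO-dissolved compounds.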

[2] = qHTS assay for small molecules that induce genotoxicity in human embryonic kidney cells expressing luciferase-tagged ATAD5 (AID 651632); note: nearly all actives have a fitted effect of over 15% in size; note: potency is the fitted concentration of half-maximal effect
In short: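 ATAD5-luc HEK293T, 2,000 cells/well; cpd or DMSO pin-transferred; 16 hr, 37C/5% CO2; Amplite 30 min RT; luminescence.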

[3] = qHTS assay for small molecule agonists of the p53 signaling pathway - cell viability (AID 651633; calls by dose curve; note: nearly all actives have a fitted effect of over 30% in size; note: potency is the fitted concentration of half-maximal effect)
In short: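 p53RE-bla cells, seeded at 4,000 per well and rested 5 h at 37 C/5% CO2, received compounds in DMSO for 16 h at 37 C. CellTiter-Glo was then added, and luminescence was read after 30 min at room temperature to gauge cytotoxicity.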

[4] = qHTS assay for small molecules that induce genotoxicity in human embryonic kidney cells expressing luciferase-tagged ATAD5 - cell viability (AID 651634; calls by dose curve; note: nearly all actives have a fitted effect of over 25% in size; note: potency is the fitted concentration of half-maximal effect)
In short: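 Fluorescence from CellTiter-Fluor, reporting protease activity within live cells, served as the viability read-out. HEK293T cells carrying luciferase-tagged ATAD5 had been treated with compound for 15.5 hr at 37C.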

[5] = qHTS assay for small molecule disruptors of the mitochondrial membrane potential - cell viability (AID 720634; calls by dose curve;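 note: human HepG2 liver cancer cells; nearly all actives have a fitted effect of over 20% in size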)
In short: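 Cells: HepG2, 2,000/well, attached overnight. Compound 1 hr, 37 C/5% CO2. +m-MPI dye, +CellTiter-Glo 30 min RT. Readout: luminescence (ATP).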

[6] = qHTS assay for small molecule disruptors of the mitochondrial membrane potential (AID 720635); note: potency is the fitted concentration of half-maximal effect
In short: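 HepG2 cells (2,000/well) attached overnight at 37C, then took compound for 1 hr at 37C, 5% CO2. Mito-MPS dye was added for 30 min; fluorescence was read at 490/535 nm (monomers) and 540/590 nm (aggregates).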

[7] = qHTS assay to test for compound auto fluorescence at 590 nm (red) in HepG2 cells (AID 720674)
In short: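 Rose Bengal sodium served as the red fluorophore standard. HepG2 monolayers (overnight attachment, MEM with 10% FBS) were exposed to test compounds for 1 hr at 37 C and read at Ex 540/Em 590 nm.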

[8] = qHTS assay to test for compound auto fluorescence at 535 nm (green) in HepG2 cells (AID 720675)
[9] = qHTS assay to test for compound auto fluorescence at 460 nm (blue) in HEK293 cells (AID 720678)
In short: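 Blue read-out at excitation 405 nm and emission 460 nm follows overnight compound exposure of HEK293 cells at 37C in 5% CO2. Activity is given as auto fluorescence equivalency to triamterene.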

[10] = qHTS assay to test for compound auto fluorescence at 590 nm (red) in HEK293 cells (AID 720679)
In short: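 Red channel, Ex/Em 540/590nm; signal expressed as equivalency to Rose Bengal sodium. HEK293, 2,000 cells/well, 10% dialyzed FBS; 23 nL compound pinned after 4-5 hr attachment; overnight 37C/5% CO2 before reading.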

[11] = qHTS assay to test for compound auto fluorescence at 535 nm (green) in HEK293 cells (AID 720680)
[12] = qHTS assay to test for compound auto fluorescence at 460 nm (blue) in HEK293 cell free culture (AID 720681)
In short: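 Test compounds were pinned into cell-free culture medium (DMEM with 10% FBS) and fluorescence was read directly at Ex/Em 405/460 nm. Signals were expressed as fluorescence equivalents of triamterene, with DMSO vehicle as control.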

[13] = qHTS assay to test for compound auto fluorescence at 535 nm (green) in HEK293 cell free culture (AID 720682)
In short: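 Intrinsic compound fluorescence is measured in culture medium containing 10% FBS, with excitation at 485 nm and detection at 535 nm, referenced to fluorescein.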

[14] = qHTS assay to test for compound auto fluorescence at 590 nm (red) in HEK293 cell free culture (AID 720683)
In short: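 Tox21 10K library compounds were pinned into cell-free DMEM with 10% FBS and fluorescence was read at excitation 540 nm. Activity is expressed as Rose Bengal sodium equivalency.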

[15] = qHTS assay to test for compound auto fluorescence at 590 nm (red) in HepG2 cell free culture (AID 720684)
In short: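 Measured in medium alone (MEM containing 10% FBS) following pintool addition of compound; emission at 590 nm with 540 nm excitation, referenced to Rose Bengal sodium.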

[16] = qHTS assay to test for compound auto fluorescence at 460 nm (blue) in HepG2 cell free culture (AID 720685)
In short: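 Compound (23 nL) or DMSO pinned into cell-free MEM with 10% FBS; blue fluorescence read at 405/460 nm excitation/emission, expressed as auto-fluorescence equivalency to triamterene.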

[17] = qHTS assay to test for compound auto fluorescence at 535 nm (green) in HepG2 cell free culture (AID 720686)
[18] = target: Glucocorticoid receptor (Homo sapiens) (UniProt P04150); assay: qHTS assay to identify small molecule antagonists of the glucocorticoid receptor (GR) signaling pathway (AID 720692; active = well fitted inhibition curve with a large enough effect in the signal ratio in the repeat runs, not every such curve was filed as active; the % refers to the signal ratio; note: potency is the fitted concentration of half-maximal effect)
Sequence of Glucocorticoid receptor (Homo sapiens) (P04150 whole entry, looked up): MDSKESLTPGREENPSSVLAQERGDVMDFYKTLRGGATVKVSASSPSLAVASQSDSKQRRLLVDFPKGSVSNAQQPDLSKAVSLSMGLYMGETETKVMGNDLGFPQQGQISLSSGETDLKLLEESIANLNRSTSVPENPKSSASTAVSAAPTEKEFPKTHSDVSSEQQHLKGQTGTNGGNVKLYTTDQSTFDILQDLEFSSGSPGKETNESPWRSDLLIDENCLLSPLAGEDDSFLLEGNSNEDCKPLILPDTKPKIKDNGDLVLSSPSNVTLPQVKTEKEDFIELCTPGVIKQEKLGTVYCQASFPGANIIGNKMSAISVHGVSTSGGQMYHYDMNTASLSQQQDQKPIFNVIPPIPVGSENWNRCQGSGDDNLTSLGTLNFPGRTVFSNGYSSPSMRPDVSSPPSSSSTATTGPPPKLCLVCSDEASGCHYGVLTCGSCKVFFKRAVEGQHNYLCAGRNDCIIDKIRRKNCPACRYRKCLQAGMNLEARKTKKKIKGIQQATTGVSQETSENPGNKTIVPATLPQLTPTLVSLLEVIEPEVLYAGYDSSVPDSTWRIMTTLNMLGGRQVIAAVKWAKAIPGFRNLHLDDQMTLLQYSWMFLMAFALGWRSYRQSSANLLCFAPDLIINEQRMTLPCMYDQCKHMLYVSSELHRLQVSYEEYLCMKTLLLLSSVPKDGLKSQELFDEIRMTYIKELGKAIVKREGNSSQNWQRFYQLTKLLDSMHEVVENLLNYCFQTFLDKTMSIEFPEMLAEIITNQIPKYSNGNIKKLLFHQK
In short: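 HeLa GR-bla cells; cmpd + dex 5 nM final, 18 h 37 C; LiveBLAzer B/G FRET substrate 2 h RT; fluorescence intensity read. Antagonist mode, qHTS.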

[19] = qHTS assay to test for compound auto fluorescence at 460 nm (blue) in HepG2 cells (AID 720687)
In short: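 Cells (2,000/well in MEM with 10% FBS) attached overnight at 37 C, then were exposed to compound or DMSO for 1 hr at 37 C, 5% CO2. Fluorescence read at Ex/Em 405/460 nm, expressed as triamterene-equivalent signal.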

[20] = target: Glucocorticoid receptor (Homo sapiens) (UniProt P04150); assay: qHTS assay to identify small molecule agonists of the glucocorticoid receptor (GR) signaling pathway (AID 720691; active = well fitted activation curve with a large enough effect in the signal ratio in the repeat runs, not every such curve was filed as active; the % refers to the signal ratio); conditions: GR-bla HeLa, beta-lactamase reporter ratio, 18 h; activation: at 62.4 µM (top of the series)
In short: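 Fluorescence intensity from LiveBLAzer B/G FRET substrate (2 h, room temperature) reports beta-lactamase expression driven by the glucocorticoid response element in GR-bla HeLa cells after 18 h compound exposure at 37 C.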

Compound | Potency [1] | Potency [2] | Potency [3] | Potency [4] | Potency [5] | Potency [6] | Potency [7] | Potency [8] | Potency [9] | Potency [10] | outcome [11] | Potency [12] | outcome [13] | Potency [14] | Potency [15] | Potency [16] | Potency [17] | Potency [18] | Potency [19] | Potency [20]
Clc1ccc2nsnc2c1NC1=NCCN1 | inactive | inactive | inactive | inactive | inactive | inactive | inactive | inactive | inactive | inactive | inactive | inactive | inactive | inactive | inactive | inactive | inactive | inactive | – | –
NC(=O)NS(=O)(=O)c1ccc(N)cc1 | inactive | inactive | inactive | inactive | inactive | – | inactive | inactive | inactive | inactive | inactive | inactive | inactive | inactive | inactive | inactive | inactive | – | inactive | inactive
CC(C)=CCOc1ccc(/C=C/C(=O)c2ccc(OCC=C(C)C)cc2OCC(=O)O)cc1 | 13.3 µM (active) | inactive | 10.6 µM (active) | inactive | inactive | 23.7 µM (active) | inactive | inactive | inactive | inactive | inactive | inactive | inactive | inactive | inactive | inactive | inactive | 7.56 µM (active) | inactive | inactive
O=C(O)c1c(Cl)cccc1Cl | inactive | inactive | inactive | inactive | inactive | – | inactive | inactive | inactive | inactive | inactive | inactive | inactive | inactive | inactive | inactive | – | – | inactive | –
Cc1cc(N)c(S(=O)(=O)O)cc1Cl | inactive | inactive | inactive | inactive | inactive | inactive | inactive | inactive | inactive | inactive | inactive | inactive | inactive | inactive | inactive | inactive | inactive | – | inactive | –
Cc1c(C)c2c(c(C)c1O)CCC(C)(COc1ccc(CC3SC(=O)NC3=O)cc1)O2 (stereo not given) | 29.8 µM (active) and 54.5 µM (active) | inactive | 29.8 µM (active) and 61.1 µM (active) | inactive | inactive | 9.44 µM (active) and 10.9 µM (active) | inactive | inactive | inactive | inactive | inactive | inactive | inactive | inactive | inactive | – | – | – | inactive | –
C/C=C(\C)C(=O)OCc1ccccc1 | inactive | inactive | inactive | inactive | inactive | – | inactive | inactive | inactive | inactive | inactive | inactive | – | inactive | inactive | inactive | inactive | – | inactive | inactive
[O-][n+]1ccccc1SSc1cccc[n+]1[O-] | 2.66 µM (active) | 2.66 µM (active) | inactive | 7.5 µM (active) | inactive | 0.668 µM (active) | inactive | inactive | inactive | inactive | inactive | inactive | – | inactive | inactive | inactive | – | – | inactive | –
COc1ccc(-c2ccc3cc(C(=O)O)ccc3c2)cc1C12CC3CC(CC(C3)C1)C2 | 2.37 µM (active) | inactive | 3.76 µM (active) | inactive | inactive | – | inactive | inactive | inactive | inactive | inactive | inactive | inactive | inactive | inactive | inactive | inactive | – | – | –
CC(=O)S[C@@H]1CC2=CC(=O)CC[C@]2(C)[C@H]2CC[C@@]3(C)[C@@H](CC[C@@]34CCC(=O)O4)[C@H]12 | 17.2 µM (active) | inactive | inactive | inactive | inactive | – | inactive | inactive | inactive | inactive | inactive | inactive | inactive | inactive | inactive | – | inactive | 5.35 µM (active) | – | –
ON=C1CCCC1 | inactive | inactive | inactive | inactive | inactive | inactive | inactive | inactive | inactive | inactive | inactive | inactive | – | inactive | inactive | – | inactive | – | inactive | inactive
CC(=O)OCC(C)OC(C)=O (stereo not given) | inactive | inactive | inactive | inactive | inactive | – | inactive | inactive | inactive | inactive | inactive | inactive | inactive | inactive | inactive | inactive | inactive | – | inactive | –
